Results as given in PubChem BioAssay AID1159580 (chemical genetic matrix, 2015).
The whole screen tested about 5,500 compounds, of which about 2,000 (36%) were called active. Not shown: some 18% with an inconclusive outcome. No stated cut-off is given here; in the data, active means normalized growth mostly below about 0.91 (no sharp cut-off); inconclusive means no clear call, values can overlap the other calls; inactive means mostly above about 0.92. The list shows a part of the results.

Assay: chemical genetic growth profiling, strain panel (AID 1159580);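 further: tested at 20 µM; growth read once vehicle control cultures reached saturation at 30 °C; 1 = growth at the plate median or of vehicle wells; lower values mean less growth of the strain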
Conditions: S. cerevisiae deletion strains, growth OD
[1] = locus YHR030C, strain SLT2, active compounds read low
[2] = locus YHR079C, strain IRE1, active compounds read low
[3] = locus YJL095W, strain BCK1, active compounds read low
[4] = locus YJR066W, strain TOR1, active compounds read low
[5] = locus YLR113W, strain HOG1, active compounds read low
[6] = locus YNL183C, strain NPR1, active compounds read low
[7] = locus YOR231W, strain MKK1, active compounds read low
[8] = locus YPL256C, strain CLN2, active compounds read low

Measured: normalized growth

COc1cc(O)cc(O)c1C(C)=O
inactive: [1] 0.969 | [2] 0.981 | [3] 0.984 | [4] 0.916 | [5] 0.971 | [6] 0.907 | [7] 0.985 | [8] 0.97

COc1cc(OC)c(C(C)=O)c(O)c1C
active: locus YBR009C, strain hhf1, active compounds read low 0.88 | locus YBR023C, strain chs3, active compounds read low 0.905 | locus YCL011C, strain gbp2, active compounds read low 0.905 | locus YDR159W, strain sac3, active compounds read low 0.847 | locus YER155C, strain BEM2 (second series), active compounds read low 0.735 | locus YGL227W, strain vid30, active compounds read low 0.913 | locus YGL240W, strain doc1, active compounds read low 0.812 | locus YLR221C, strain rsa3, active compounds read low 0.884 | locus YLR262C, strain YPT6 (second series), active compounds read low 0.856 | locus YLR320W, strain mms22, active compounds read low 0.87 | locus YML120C, strain ndi1, active compounds read low 0.889 | locus YOR270C, strain vph1, active compounds read low 0.744 | locus YOR290C, strain snf2, active compounds read low 0.83
inactive: locus YAL021C, strain ccr4, active compounds read low 0.991 | locus YAL026C, strain drs2, active compounds read low 0.908 | locus YAL030W, strain snc1, active compounds read low 0.953 | locus YBL061C, strain skt5, active compounds read low 0.923 | locus YBR171W, strain sec66, active compounds read low 0.945 | locus YBR231C, strain swc5, active compounds read low 0.934 | locus YBR279W, strain paf1, active compounds read low 0.951 | locus YCL016C, strain dcc1, active compounds read low 0.956 | locus YCL061C, strain MRC1, active compounds read low 0.937 | locus YCL069W, strain vba3, active compounds read low 0.942 | locus YCR088W, strain abp1, active compounds read low 0.937 | locus YDL005C, strain med2, active compounds read low 0.978 | locus YDL040C, strain nat1, active compounds read low 0.949 | locus YDR001C, strain nth1, active compounds read low 0.939 | locus YDR069C, strain doa4, active compounds read low 0.948 | locus YDR137W, strain rgp1, active compounds read low 0.859 | locus YDR195W, strain ref2 1.13 | locus YDR297W, strain sur2, active compounds read low 0.941 | locus YDR334W, strain swr1, active compounds read low 0.946 | locus YDR335W, strain msn5, active compounds read low 0.95 | locus YDR392W, strain spt3, active compounds read low 0.758 | locus YEL003W, strain gim4, active compounds read low 0.923 | locus YEL037C, strain rad23, active compounds read low 0.938 | locus YEL061C, strain CIN8 (second series), active compounds read low 0.931 | locus YER015W, strain faa2, active compounds read low 0.955 | locus YER016W, strain bim1, active compounds read low 0.954 | locus YER111C, strain swi4, active compounds read low 0.95 | locus YFR010W, strain ubp6, active compounds read low 0.932 | locus YGL167C, strain pmr1, active compounds read low 0.945 | locus YGL173C, strain kem1, active compounds read low 0.921 | locus YGL253W, strain hxk2, active compounds read low 0.935 | locus YHR013C, strain ard1, active compounds read low 0.875 | locus YHR027C, strain rpn1, active compounds read low 0.969 | [1] 0.931 | [2] 0.935 | locus YHR142W, strain chs7, active compounds read low 0.877 | locus YJL092W, strain hpr5, active compounds read low 0.946 | locus YJL095W, strain BCK1 (second series), active compounds read low 0.944 | [3] 0.927 | locus YJL115W, strain asf1, active compounds read low 0.944 | locus YJL129C, strain trk1, active compounds read low 0.903 | locus YJL154C, strain vps35, active compounds read low 0.939 | locus YJL164C, strain tpk1, active compounds read low 0.93 | locus YJL166W, strain qcr8, active compounds read low 0.912 | locus YJL187C, strain SWE1, active compounds read low 0.945 | [4] 0.855 | locus YKL160W, strain elf1, active compounds read low 0.956 | locus YKR026C, strain gcn3, active compounds read low 0.93 | locus YKR091W, strain srl3, active compounds read low 0.946 | locus YLL001W, strain dnm1, active compounds read low 0.939 | locus YLL026W, active compounds read low 0.953 | locus YLL041C, strain sdh2, active compounds read low 0.961 | locus YLR027C, strain aat2, active compounds read low 0.962 | [5] 0.901 | locus YLR258W, strain gsy2, active compounds read low 0.933 | locus YLR342W, strain FKS1, active compounds read low 0.954 | locus YLR357W, strain rsc2, active compounds read low 0.942 | locus YLR370C, strain arc18, active compounds read low 0.938 | locus YLR384C, strain iki3, active compounds read low 0.974 | locus YMR058W, strain fet3, active compounds read low 0.908 | locus YMR125W, strain sto1, active compounds read low 0.984 | locus YMR129W, active compounds read low 0.944 | locus YMR205C, strain PFK2, active compounds read low 0.903 | locus YMR231W, strain pep5, active compounds read low 0.982 | locus YNL071W, strain lat1, active compounds read low 0.919 | [6] 0.887 | locus YNL209W, strain ssb2, active compounds read low 0.96 | locus YNL248C, strain rpa49, active compounds read low 0.917 | locus YNL322C, strain KRE1 (second series), active compounds read low 0.927 | locus YNR049C, strain mso1, active compounds read low 0.937 | locus YOR001W, strain rrp6, active compounds read low 0.95 | locus YOR070C, strain gyp1, active compounds read low 0.937 | locus YOR080W, strain dia2, active compounds read low 0.943 | locus YOR083W, strain WHI5, active compounds read low 0.942 | locus YOR106W, strain vam3, active compounds read low 0.91 | [7] 0.96 | locus YOR265W, strain rbl2, active compounds read low 0.962 | locus YPL051W, strain arl3, active compounds read low 0.972 | locus YPL078C, strain atp4, active compounds read low 0.908 | locus YPL106C, strain sse1, active compounds read low 0.9 | locus YPL240C, strain hsp82, active compounds read low 0.94 | [8] 0.91

COc1cc(O)c(C(C)=O)c(O)c1
inactive: [1] 1.05 | [2] 1.03 | [3] 0.989 | [4] 0.979 | [5] 0.935 | [6] 0.925 | [7] 1.04 | [8] 0.992
